Measured values taken from PubChem BioAssay (NCI).
Compounds without any hit were thinned out: in the full panel of roughly 83,000, 20% have a hit.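 Results are percent growth after 48 hours of single-concentration exposure. 100 means growth as in untreated cells, lower positive values show inhibition; negative values down to -100 show cell death.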 Active and inactive are the calls of the source. Rule for the calls: active = growth percent below 10; inactive = the rest.

Assays:
Experiment in all cases: NCI-60 one-dose screen, 48 h (100 = growth as untreated, 0 = no growth, -100 = all killed)
Settings in all cases: 10 µM unless noted
HCT-15 colon = system: HCT-15 colon
HT29 colon = system: HT29 colon
SNB-75 CNS = system: SNB-75 CNS
SNB-19 CNS = system: SNB-19 CNS
U251 CNS = system: U251 CNS
PC-3 prostate = system: PC-3 prostate
SK-MEL-5 melanoma = system: SK-MEL-5 melanoma
UACC-62 melanoma = system: UACC-62 melanoma
LOX IMVI melanoma = system: LOX IMVI melanoma
SK-MEL-28 melanoma = system: SK-MEL-28 melanoma
SK-MEL-2 melanoma = system: SK-MEL-2 melanoma
EKVX NSCLC = system: EKVX NSCLC
SN12C renal = system: SN12C renal
UO-31 renal = system: UO-31 renal
TK-10 renal = system: TK-10 renal
ACHN renal = system: ACHN renal
CAKI-1 renal = system: CAKI-1 renal
A498 renal = system: A498 renal
CCRF-CEM leukemia = system: CCRF-CEM leukemia
MOLT-4 leukemia = system: MOLT-4 leukemia

Measured: growth

Clc1nc2ccccc2nc1-c1nnc(C2CCCCC2)o1
inactive: HCT-15 colon 71.7% | HT29 colon 109% | SNB-75 CNS 97.2% | SNB-19 CNS 98.7% | U251 CNS 97.9% | PC-3 prostate 95.8% | SK-MEL-5 melanoma 98.8% | UACC-62 melanoma 96.4% | LOX IMVI melanoma 66.6% | SK-MEL-28 melanoma 104% | SK-MEL-2 melanoma 102% | EKVX NSCLC 98.8% | SN12C renal 101% | UO-31 renal 92.7% | TK-10 renal 105% | ACHN renal 99.2% | CAKI-1 renal 89.5% | A498 renal 89.3% | CCRF-CEM leukemia 84.9% | MOLT-4 leukemia 109%

C=C(C=O)[C@@H]1CC[C@]2(C)[C@H](C(=O)C=C3[C@H]4C[C@](C)(C(=O)OC)CC[C@]4(C)CC[C@]32C)[C@@]1(C)CCC#N
active: HCT-15 colon -45.3% | HT29 colon -5.25% | U251 CNS 2.98% | SK-MEL-5 melanoma -88% | UACC-62 melanoma -19% | LOX IMVI melanoma -83.2% | SK-MEL-28 melanoma -38.3% | SK-MEL-2 melanoma -22.3% | UO-31 renal -91.5% | ACHN renal -12.5% | CAKI-1 renal 7.53% | MOLT-4 leukemia 0.0515%
inactive: SNB-75 CNS 66.1% | SNB-19 CNS 30.7% | PC-3 prostate 11.2% | EKVX NSCLC 47.7% | SN12C renal 12.8% | TK-10 renal 48.9% | A498 renal 115% | CCRF-CEM leukemia 10.2%

COc1ccc(/C=C(\C#N)C(=O)N2c3ccccc3Sc3ccc(SC)cc32)cc1F
inactive: HCT-15 colon 94.9% | HT29 colon 103% | SNB-75 CNS 87.6% | SNB-19 CNS 90.4% | U251 CNS 92.9% | PC-3 prostate 88.9% | SK-MEL-5 melanoma 93% | UACC-62 melanoma 71.3% | LOX IMVI melanoma 88.8% | SK-MEL-28 melanoma 98.9% | SK-MEL-2 melanoma 96.2% | EKVX NSCLC 97.8% | SN12C renal 99.4% | UO-31 renal 76.2% | TK-10 renal 97.1% | ACHN renal 88.5% | CAKI-1 renal 68.9% | A498 renal 79.5% | CCRF-CEM leukemia 93.9% | MOLT-4 leukemia 82.9%

CCOC(=O)C1=NNC(c2ccc(Cl)cc2)C1C(=O)N1C(=S)NC(=O)C1CC(C)C (stereo not given)
inactive: HCT-15 colon 105% | HT29 colon 116% | SNB-75 CNS 100% | SNB-19 CNS 98.3% | U251 CNS 105% | PC-3 prostate 96.8% | SK-MEL-5 melanoma 106% | UACC-62 melanoma 94.2% | LOX IMVI melanoma 103% | SK-MEL-28 melanoma 103% | SK-MEL-2 melanoma 110% | EKVX NSCLC 84.5% | SN12C renal 99.4% | UO-31 renal 81.4% | TK-10 renal 164% | ACHN renal 93.3% | CAKI-1 renal 85.2% | A498 renal 95% | CCRF-CEM leukemia 100% | MOLT-4 leukemia 89.5%

Cc1cc2nc(C(Cl)Cl)nc(-c3cccs3)n2n1
active: HT29 colon -12.9% | U251 CNS -11.1% | EKVX NSCLC -7.94% | ACHN renal -36.4% | CAKI-1 renal -30.9% | A498 renal -40.7%
inactive: HCT-15 colon 11.4% | SNB-75 CNS 75.3% | SNB-19 CNS 21% | PC-3 prostate 11.2% | SK-MEL-5 melanoma 83.9% | UACC-62 melanoma 45.5% | LOX IMVI melanoma 74.7% | SK-MEL-28 melanoma 14.6% | SK-MEL-2 melanoma 97.7% | SN12C renal 62.3% | UO-31 renal 31% | TK-10 renal 18.2% | CCRF-CEM leukemia 59.8% | MOLT-4 leukemia 21.3%

CC[C@]12C=CCN3CC[C@@]4(c5cc(NC(=O)COc6cc(O)c7c(=O)cc(-c8ccccc8)oc7c6)c(OC)cc5N(C)[C@H]4[C@@](O)(C(=O)OC)[C@@H]1OC(C)=O)[C@@H]32
active: HCT-15 colon -69% | HT29 colon -61% | SNB-75 CNS -34.2% | SNB-19 CNS -54.3% | U251 CNS -87.5% | PC-3 prostate -88.7% | SK-MEL-5 melanoma -90.9% | UACC-62 melanoma -87.3% | LOX IMVI melanoma -93.2% | SK-MEL-28 melanoma -89% | SK-MEL-2 melanoma -82.9% | EKVX NSCLC -42.2% | SN12C renal -75.4% | UO-31 renal -84.9% | TK-10 renal -45.5% | ACHN renal -78.1% | CAKI-1 renal -78.3% | A498 renal -89.6% | CCRF-CEM leukemia -20.2% | MOLT-4 leukemia -23%

O=S(=O)(NCCNc1nccc(-n2cnc3ccccc32)n1)c1ccc(Br)cc1
inactive: HCT-15 colon 95.7% | HT29 colon 97.2% | SNB-75 CNS 74.1% | SNB-19 CNS 101% | U251 CNS 98.6% | PC-3 prostate 93.8% | SK-MEL-5 melanoma 89.1% | UACC-62 melanoma 82.8% | LOX IMVI melanoma 99.1% | SK-MEL-28 melanoma 108% | SK-MEL-2 melanoma 108% | EKVX NSCLC 83.4% | SN12C renal 91.5% | UO-31 renal 79.8% | TK-10 renal 103% | ACHN renal 93.6% | CAKI-1 renal 81.5% | A498 renal 76.3% | CCRF-CEM leukemia 101% | MOLT-4 leukemia 95.9%

CC(C)(C)c1ccc(-c2nnc(-c3nc4ccccc4nc3Cl)o2)cc1
inactive: HCT-15 colon 81.9% | HT29 colon 116% | SNB-75 CNS 96.4% | SNB-19 CNS 95.8% | U251 CNS 98.2% | PC-3 prostate 92.4% | SK-MEL-5 melanoma 98.1% | UACC-62 melanoma 72.7% | LOX IMVI melanoma 90% | SK-MEL-28 melanoma 68.4% | SK-MEL-2 melanoma 63.8% | EKVX NSCLC 99.2% | SN12C renal 86.2% | UO-31 renal 79.4% | TK-10 renal 107% | ACHN renal 102% | CAKI-1 renal 89.2% | A498 renal 89.4% | CCRF-CEM leukemia 103% | MOLT-4 leukemia 101%
